Test results reported in PubChem BioAssay AID722 (NMMLSC, 2007).
Out of some 1,300 compounds screened, about 40 (3%) were called active. Cut-off read from the data, not from the text of the source: active = inhibition above about 30%; inactive = the rest. Many of the other results were omitted from the sample, so actives are more common in it than they were.

These compounds were tested against fMet-Leu-Phe receptor (Homo sapiens) (UniProt P21462) (assay: FPR1 fluorescent ligand binding inhibitors, primary screen, cell-based, flow cytometry, SAR analysis (AID 722)). Conditions: FPR-expressing cells, stronger effect = higher value, concentration not given here.
Chain of fMet-Leu-Phe receptor (Homo sapiens) (P21462 whole entry, looked up): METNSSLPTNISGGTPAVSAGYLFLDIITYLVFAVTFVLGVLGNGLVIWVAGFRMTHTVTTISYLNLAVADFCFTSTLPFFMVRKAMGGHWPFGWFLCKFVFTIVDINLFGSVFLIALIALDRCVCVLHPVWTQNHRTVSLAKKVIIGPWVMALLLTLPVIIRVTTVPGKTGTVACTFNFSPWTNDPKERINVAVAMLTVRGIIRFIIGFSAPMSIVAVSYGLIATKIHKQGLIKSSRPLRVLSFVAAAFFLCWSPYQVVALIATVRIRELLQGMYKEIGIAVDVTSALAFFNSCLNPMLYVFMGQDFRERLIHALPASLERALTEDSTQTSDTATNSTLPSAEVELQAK

inhibition, inactive:
COc1ccccc1C1/C(=C(\O)c2ccc(C)cc2)C(=O)C(=O)N1Cc1cccnc1 (stereo unspecified) -4.4%
COc1cccc(C2C(C(=O)c3cc4ccccc4o3)=C(O)C(=O)N2CCCN(C)C)c1 (stereo unspecified) -4.2%
O=C(O)CCCN1C(=O)C(=O)/C(=C(/O)c2ccccc2)C1c1ccc(Br)cc1 (stereo unspecified) 1.2%
O=C1CSC(c2ccc(Br)cc2)N1c1cccc(Cl)c1 (stereo unspecified) 2.7%
O=C1CC(c2cccc(F)c2)C2=C(CC(c3cccs3)CC2=O)N1 (stereo unspecified) -6.6%
O=C1C(=O)N(CCO)C(c2cccc(F)c2)/C1=C(/O)c1ccccc1 (stereo unspecified) -7.5%
CCOC(=O)c1c(NC(=O)c2cccc(Br)c2)sc(C)c1C -4.3%
COc1ccc(N(C(=O)c2cccnc2)S(=O)(=O)c2cccs2)cc1 13%
CCCN(C(=O)c1cccc(NC(=O)[C@H]2[C@@H]3C[C@@H]4[C@H]2C(=O)O[C@@H]4C3)c1)c1ccccc1F -2.9%
CC(C)CN1C(=O)c2ccccc2C(C(=O)N2CCCC2)C1c1cccs1 (stereo unspecified) 4.5%
O=C(c1ccccc1)N(Cc1ccco1)Cc1ccco1 7.4%
COCCCN1C(=O)C(=O)/C(=C(/O)c2ccc(C)cc2)C1c1cc(OC)ccc1OC (stereo unspecified) 0.2%
O=C(O)COc1ccc(N2C(=O)C(=O)/C(=C(\O)c3ccccc3)C2c2cccc(F)c2)cc1 (stereo unspecified) -6.1%
COc1ccc(/C(O)=C2/C(=O)C(=O)N(CCCn3ccnc3)C2c2cccc(OC)c2)cc1 (stereo unspecified) -6.1%
COCCN1C(=O)C(O)=C(C(=O)c2cc3ccccc3o2)C1c1ccc(OCc2ccccc2)c(OC)c1 (stereo unspecified) -2.2%
COc1ccc(C2C(C(=O)c3cccs3)=C(O)C(=O)N2CCCN2CCOCC2)cc1 (stereo unspecified) 6.5%
COC(=O)c1ccc(C2C(C(C)=O)=C(O)C(=O)N2c2ccc(OCC(=O)O)cc2)cc1 (stereo unspecified) 2.2%
COc1ccc(C2SCC(=O)N2c2ccc(Br)cc2)cc1 (stereo unspecified) 1.9%
COc1ccc(-c2c(C(F)(F)F)oc3cc(OC(=O)c4ccc(C)cc4)ccc3c2=O)cc1OC -0.2%
O=C(C1=C(O)C(=O)N(CCCN2CCOCC2)C1c1ccco1)c1ccco1 (stereo unspecified) -4.4%
O=C(C1=C(O)C(=O)N(CCCn2ccnc2)C1c1cccc(Br)c1)c1ccco1 (stereo unspecified) 0.3%
O=C1CC(c2cccc(Cl)c2)C2=C(CC(c3cccs3)CC2=O)N1 (stereo unspecified) 10.4%
O=C(C1=C(O)C(=O)N(CCCn2ccnc2)C1c1cccnc1)c1cccs1 (stereo unspecified) 3.5%
CCOc1ccc(C2/C(=C(/O)c3ccc(Cl)cc3)C(=O)C(=O)N2c2ccc(C)c(Br)c2)cc1 (stereo unspecified) -0.6%
CCOC(=O)Cc1c(C)nc2c(-c3ccccc3)c(-c3ccccc3)[nH]n2c1=O -11.4%
COCCCN1C(=O)C(=O)/C(=C(/O)c2ccccc2)C1c1cc(OC)ccc1OC (stereo unspecified) 11.4%
CCc1cc2c(=O)c(-c3nc4ccccc4s3)c(C)oc2cc1OC(C)=O 4%
COc1cc(C2C(C(=O)c3cc4ccccc4o3)=C(O)C(=O)N2c2nnc(C)s2)ccc1O (stereo unspecified) -5.6%
O=c1c2cccnc2n(Cc2ccccc2F)c(=O)n1Cc1cccs1 -0.6%
COc1ccc(OC)c(NC(=O)C(C)n2sc3ccccc3c2=O)c1 (stereo unspecified) 2.2%
O=C1C(=O)N(CCCN2CCOCC2)C(c2cccnc2)/C1=C(\O)c1ccccc1 (stereo unspecified) -3.2%
COC(=O)c1c(NC(=O)c2ccoc2C)sc(C)c1C 5.4%
O=C1C(=O)N(Cc2cccnc2)C(c2ccc(Cl)cc2)/C1=C(\O)c1ccccc1 (stereo unspecified) 8.1%
Fc1cccc(-c2nn(CN3CCCCC3)c(=S)n2-c2ccccc2)c1 4.7%
CN1C(=O)C2(/C(=C(/O)c3ccc(F)cc3)C(=O)C(=O)N2CCN2CCOCC2)c2ccccc21 (stereo unspecified) -6.9%
COc1ccc(OC)c(C2/C(=C(\O)c3ccccc3)C(=O)C(=O)N2c2nc3ccccc3s2)c1 (stereo unspecified) -1.7%
COCCCN1C(=O)C(=O)/C(=C(/O)c2ccccc2)C1c1ccc2c(c1)OCO2 (stereo unspecified) -1.2%
O=C(NC(c1nnc(-c2ccccc2)o1)c1ccccc1F)c1ccc(F)cc1 (stereo unspecified) -6%
COc1ccc(Cn2c(=S)[nH]c3cc4ccccc4cc3c2=O)cc1 -2.8%
COc1ccc(/C(O)=C2/C(=O)C(=O)N(CCCn3ccnc3)C2c2ccc(O)c(OC)c2)cc1 (stereo unspecified) -11%
CCOC(=O)c1c(NC(=O)c2ccc(F)cc2)sc(C)c1C -3.4%
O=C(C1=C(O)C(=O)N(CCCN2CCOCC2)C1c1cccnc1)c1cc2ccccc2o1 (stereo unspecified) 22.2%
O=C(c1ccccc1)N(Cc1ccco1)Cc1ccccc1Cl -5%
Cc1ccc(/C(O)=C2\C(=O)C(=O)N(CC3CCCO3)C2c2ccc([N+](=O)[O-])cc2)cc1 (stereo unspecified) -3.9%
Cn1c(NCCO)nc2c1c(=O)n(Cc1ccc(F)cc1)c(=O)n2C -9.2%
COc1ccc(-c2c(C)[nH]n3c(=O)c(Cc4ccccc4)c(C)nc23)cc1 6.3%
CCc1c(C)nc2c(-c3ccc(OC)cc3)c(C)[nH]n2c1=O 12.9%

inhibition, active:
CC(=O)C1=C(O)C(=O)N(CCc2c(C)[nH]c3ccccc23)C1c1cccc(F)c1 (stereo unspecified) 65.2%
COc1ccc(C2/C(=C(\O)c3ccccc3)C(=O)C(=O)N2c2cccc(Cl)c2)c(OC)c1 (stereo unspecified) 47.6%
COc1ccc(/C(O)=C2/C(=O)C(=O)N(CCc3c[nH]c4ccccc34)C2c2ccc(C(C)C)cc2)cc1 (stereo unspecified) 43.8%
Cc1ccc(/C(O)=C2\C(=O)C(=O)N(Cc3cccnc3)C2c2ccc(Br)cc2)cc1 (stereo unspecified) 61.8%
COc1ccc(C2C(C(=O)c3cc4ccccc4o3)=C(O)C(=O)N2CCN(C)C)cc1OC (stereo unspecified) 66.9%
COCCCN1C(=O)C(=O)/C(=C(/O)c2ccccc2)C1c1ccc(C(C)C)cc1 (stereo unspecified) 54.4%
CCc1cc2c(=O)c(-c3nc4ccccc4n3C)c(C)oc2cc1OC(C)=O 78.9%
O=C(Oc1ccc2c(=O)c(-c3ccccc3Cl)c(C(F)(F)F)oc2c1)c1cccs1 70%
CCC(C)(C(=O)NC1CCCCC1)N(Cc1cccs1)C(C)=O (stereo unspecified) 57.2%
